Measurements: the supplement of paper PMC10849652
Targets with a hit are over-represented here; the source holds about 7,900 in all. About 0.6% of all pairs of compound and target were hits.

Columns and labels:
Assay in all cases: log2 fold change, soluble protein after heating vs DMSO (PISA); higher = thermal stabilisation; K562 cells, 10 uM, 30 min; active = over 0.2 and 3.5 SD of the protein, either way, in both replicates (recomputed)
erlotinib = compound: C#Cc1cccc(Nc2ncnc3cc(OCCOC)c(OCCOC)cc23)c1 [erlotinib]
How it was run: (§1)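 Values are thermal stability changes relative to control samples and are taken from duplicates. They are stated as log2 fold changes. Before quantification by TMTpro 16plex LC-MS/MS with equalised channel sums, K562 cells at 2×10^6 cells/mL were treated with 10 μM compound for 30 min, heated in aliquots for 3 min across 48°C-58°C, pooled, extracted in PBS with 0.5% NP-40 at 4°C, and centrifuged at 21,000xg for 90 min to give the soluble supernatant.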

[1] = compound: C/C(=N\NC(=O)C1=CC(=CC=C1)S(=O)(=O)N2CCOCC2)/C3=C(C=CC(=C3)Cl)O
How it was run: as §1

[2] = compound: C1=CC(=C(C=C1Cl)C2=NC3=NC=CN=C3C(=N2)NC4=CC=NC=C4)F
How it was run: as §1

[3] = compound: C1=CC(=CC=C1C2=NC3=C(N2)C=C(C=C3)C(=O)N)OC4=CC=C(C=C4)Cl
How it was run: as §1

[4] = compound: C1=CC2=C(C=CC(=C2)/C=C\3/C(=O)NC(=NCC4=CC=CS4)S3)N=C1
How it was run: as §1

[5] = compound: C1=CC2=NC=CN=C2C=C1/C=C/3\C(=O)NC(=O)S3
How it was run: as §1

[6] = compound: C1=CC=C(C=C1)C2=NC(=C(N2)C3=CC=NC=C3)C4=CC(=C(C=C4)Cl)O
How it was run: as §1

[7] = compound: C1=CC=C2C(=C1)C3=NNC4=CC=CC(=C43)C2=O
How it was run: as §1

[8] = compound: C1CCN(C1)C(=O)NC2=CC=CC(=C2)NC3=NC=C(C(=N3)NCCC4=CN=CN4)Br
How it was run: as §1

[9] = compound: C1CN(CCC1(CC2=CC=C(C=C2)Cl)N)C3=NC=NC4=C3C=CN4
How it was run: as §1

IRAK-1-4 Inhibitor I = compound: C1COCCN1CCN2C3=CC=CC=C3N=C2NC(=O)C4=CC(=CC=C4)[N+](=O)[O-] [IRAK-1-4 Inhibitor I]
How it was run: as §1

ibrutinib = compound: C=CC(=O)N1CCC[C@@H](n2nc(-c3ccc(Oc4ccccc4)cc3)c3c(N)ncnc32)C1 [ibrutinib]
How it was run: as §1

[10] = compound: CC(=O)c1cnc2ccc(-c3cc(Cl)c(O)c(Cl)c3)nc2c1N[C@H]1CC[C@H](CN(C)C)CC1
How it was run: as §1

ralimetinib = compound: CC(C)(C)Cn1c(N)nc2ccc(-c3[nH]c(C(C)(C)C)nc3-c3ccc(F)cc3)nc21 [ralimetinib]
How it was run: as §1

[11] = compound: CC(C)(O)CC(=O)NCCn1ccc2ncnc(Nc3ccc(Oc4cccc(C(F)(F)F)c4)c(Cl)c3)c21
How it was run: as §1

[12] = compound: CC(C)C1=C2N=C(C=C(N2N=C1)NCC3=CC=CC=C3)NCCCCCCN
How it was run: as §1

[13] = compound: CC(C)C[C@@H](C=O)NC(=O)[C@H](CC(C)C)NC(=O)[C@H](CC(C)C)NC(=O)OCc1ccccc1
How it was run: as §1

pinometostat = compound: CC(C)N(C[C@H]1O[C@@H](n2cnc3c(N)ncnc32)[C@H](O)[C@@H]1O)[C@H]1C[C@@H](CCc2nc3cc(C(C)(C)C)ccc3[nH]2)C1 [pinometostat]
How it was run: as §1

[14] = compound: CC1=C(C(CC(=O)N1)C2=CC=C(C=C2)C(F)(F)F)C(=O)NC3=C(C=C4C(=C3)C=NN4)F
How it was run: as §1

[15] = compound: CC1=C(C2=C(C=C1)C(=O)C3=CC=CC=C3N2CCCN)C
How it was run: as §1

Measured: log2 fold change

FLNA (UniProt P21333)
inactive: erlotinib 0.022 | [1] 0.072 | [2] -0.002 | [3] -0.032 | [4] -0.022 | [5] 0.005 | [6] 0.013 | [7] -0.017 | [8] -0.018 | [9] -0.133 | IRAK-1-4 Inhibitor I -0.046 | ibrutinib -0.111 | [10] 0.031 | ralimetinib 0.035 | [11] -0.086 | [12] -0.112 | [13] 0.049 | pinometostat 0.081 | [14] -0.017 | [15] -0.027

HBA1 (UniProt P69905)
Sequence of UniProt P69905 (P69905 whole entry, looked up): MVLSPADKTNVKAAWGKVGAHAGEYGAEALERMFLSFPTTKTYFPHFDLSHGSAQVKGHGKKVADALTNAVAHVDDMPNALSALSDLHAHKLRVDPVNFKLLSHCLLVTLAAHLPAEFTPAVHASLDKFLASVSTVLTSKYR
inactive: erlotinib -0.058 | [1] 0.048 | [2] 0.215 | [3] 0.063 | [4] 0.104 | [5] 0.023 | [6] 0.123 | [7] -0.026 | [8] -0.105 | [9] 0.031 | IRAK-1-4 Inhibitor I 0.002 | ibrutinib 0.007 | [10] -0.03 | ralimetinib -0.037 | [11] -0.035 | [12] 0.094 | [13] -0.056 | pinometostat 0.025 | [14] -0.019 | [15] 0.127

FARS2 (UniProt O95363)
Sequence of UniProt O95363 (O95363 whole entry, looked up): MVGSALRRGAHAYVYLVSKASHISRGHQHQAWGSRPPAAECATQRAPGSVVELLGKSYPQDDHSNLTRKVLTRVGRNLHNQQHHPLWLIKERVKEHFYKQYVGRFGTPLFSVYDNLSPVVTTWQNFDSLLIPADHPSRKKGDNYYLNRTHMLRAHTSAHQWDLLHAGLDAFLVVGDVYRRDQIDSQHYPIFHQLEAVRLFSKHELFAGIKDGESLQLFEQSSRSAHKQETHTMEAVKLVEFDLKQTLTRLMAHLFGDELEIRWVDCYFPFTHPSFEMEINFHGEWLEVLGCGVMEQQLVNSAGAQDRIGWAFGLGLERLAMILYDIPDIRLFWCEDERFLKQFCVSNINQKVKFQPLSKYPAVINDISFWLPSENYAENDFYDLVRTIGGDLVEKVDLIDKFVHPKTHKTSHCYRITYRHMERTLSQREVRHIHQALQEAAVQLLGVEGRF
inactive: erlotinib 0 | [1] 0.081 | [2] -0.046 | [3] 0.061 | [4] -0.03 | [5] -0.018 | [6] 0.014 | [7] 0.065 | [8] 0.084 | [9] -0.057 | IRAK-1-4 Inhibitor I 0 | ibrutinib -0.038 | [10] -0.05 | ralimetinib -0.004 | [11] -0.028 | [12] -0.182 | [13] -0.001 | pinometostat 0.002 | [14] -0.003 | [15] -0.018

GOPC (UniProt Q9HD26)
inactive: erlotinib 0.016 | [1] 0.051 | [2] -0.284 | [3] -0.178 | [4] -0.027 | [5] -0.147 | [6] -0.008 | [7] 0.265 | [8] -0.036 | [9] 0.06 | IRAK-1-4 Inhibitor I -0.119 | ibrutinib -0.104 | [10] 0.03 | ralimetinib 0.259 | [11] -0.04 | [12] 0.046 | [13] 0.083 | pinometostat 0.174 | [14] -0.118 | [15] 0.085

FBXO3 (UniProt Q9UK99)
inactive: erlotinib 0.01 | [1] 0.044 | [2] 0.141 | [3] -0.018 | [4] -0.038 | [5] 0.062 | [6] 0.112 | [7] -0.003 | [8] -0.029 | [9] 0.002 | IRAK-1-4 Inhibitor I 0.038 | ibrutinib -0.003 | [10] -0.008 | ralimetinib 0.171 | [11] 0.021 | [12] -0.014 | [13] 0.031 | pinometostat 0 | [14] 0.014 | [15] -0.047

HAX1 (UniProt O00165)
Sequence of UniProt O00165 (O00165 whole entry, looked up): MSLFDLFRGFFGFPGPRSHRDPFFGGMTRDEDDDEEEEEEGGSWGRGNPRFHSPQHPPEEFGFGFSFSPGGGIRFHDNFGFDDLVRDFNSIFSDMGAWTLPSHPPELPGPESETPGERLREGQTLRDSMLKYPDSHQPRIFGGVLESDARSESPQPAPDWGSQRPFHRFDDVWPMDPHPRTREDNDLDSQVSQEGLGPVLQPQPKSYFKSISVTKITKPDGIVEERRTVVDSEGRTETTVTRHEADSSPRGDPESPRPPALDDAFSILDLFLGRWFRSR
inactive: erlotinib 0.07 | [1] -0.006 | [2] -0.024 | [3] -0.014 | [4] 0.087 | [5] 0.008 | [6] 0.06 | [7] 0.156 | [8] 0.027 | [9] -0.078 | IRAK-1-4 Inhibitor I -0.017 | ibrutinib -0.036 | [10] -0.07 | ralimetinib 0.026 | [11] -0.156 | [13] 0.045 | pinometostat 0.107 | [14] 0.047 | [15] 0.065
active: [12] -0.498

HDAC2 (UniProt Q92769)
Sequence of UniProt Q92769 (Q92769 whole entry, looked up): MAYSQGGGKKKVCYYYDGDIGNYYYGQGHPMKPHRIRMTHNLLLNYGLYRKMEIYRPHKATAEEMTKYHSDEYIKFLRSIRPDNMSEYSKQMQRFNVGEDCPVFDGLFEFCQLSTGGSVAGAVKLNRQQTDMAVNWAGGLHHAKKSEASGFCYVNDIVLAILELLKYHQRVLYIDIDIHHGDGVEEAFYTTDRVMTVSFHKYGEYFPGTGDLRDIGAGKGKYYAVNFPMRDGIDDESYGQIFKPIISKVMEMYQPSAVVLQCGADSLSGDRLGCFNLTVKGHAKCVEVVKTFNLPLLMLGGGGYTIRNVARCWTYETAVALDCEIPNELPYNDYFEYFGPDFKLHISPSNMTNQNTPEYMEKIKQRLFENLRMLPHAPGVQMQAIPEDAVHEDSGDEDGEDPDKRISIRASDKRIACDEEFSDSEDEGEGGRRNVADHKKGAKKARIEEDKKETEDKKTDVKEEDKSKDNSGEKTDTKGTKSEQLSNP
inactive: [1] 0.013 | [2] -0.02 | [3] -0.012 | [4] 0.006 | [5] 0.002 | [6] -0.011 | [7] -0.011 | [8] -0.025 | [9] 0.023 | IRAK-1-4 Inhibitor I 0 | ibrutinib -0.015 | [10] -0.046 | ralimetinib -0.004 | [11] 0.01 | [12] 0.007 | [13] -0.04 | pinometostat -0.01 | [14] -0.006 | [15] 0
active: erlotinib 0.757

GTF3C4 (UniProt Q9UKN8)
inactive: erlotinib -0.016 | [1] 0.065 | [2] 0.026 | [3] 0.003 | [4] 0.025 | [5] -0.005 | [6] 0.003 | [7] -0.022 | [8] -0.026 | [9] 0.027 | IRAK-1-4 Inhibitor I -0.002 | ibrutinib 0.032 | [10] -0.051 | ralimetinib -0.045 | [11] 0.035 | [12] 0.038 | [13] 0.035 | pinometostat 0 | [14] -0.047 | [15] -0.041

FOXK1 (UniProt P85037)
Sequence of UniProt P85037 (P85037 whole entry, looked up): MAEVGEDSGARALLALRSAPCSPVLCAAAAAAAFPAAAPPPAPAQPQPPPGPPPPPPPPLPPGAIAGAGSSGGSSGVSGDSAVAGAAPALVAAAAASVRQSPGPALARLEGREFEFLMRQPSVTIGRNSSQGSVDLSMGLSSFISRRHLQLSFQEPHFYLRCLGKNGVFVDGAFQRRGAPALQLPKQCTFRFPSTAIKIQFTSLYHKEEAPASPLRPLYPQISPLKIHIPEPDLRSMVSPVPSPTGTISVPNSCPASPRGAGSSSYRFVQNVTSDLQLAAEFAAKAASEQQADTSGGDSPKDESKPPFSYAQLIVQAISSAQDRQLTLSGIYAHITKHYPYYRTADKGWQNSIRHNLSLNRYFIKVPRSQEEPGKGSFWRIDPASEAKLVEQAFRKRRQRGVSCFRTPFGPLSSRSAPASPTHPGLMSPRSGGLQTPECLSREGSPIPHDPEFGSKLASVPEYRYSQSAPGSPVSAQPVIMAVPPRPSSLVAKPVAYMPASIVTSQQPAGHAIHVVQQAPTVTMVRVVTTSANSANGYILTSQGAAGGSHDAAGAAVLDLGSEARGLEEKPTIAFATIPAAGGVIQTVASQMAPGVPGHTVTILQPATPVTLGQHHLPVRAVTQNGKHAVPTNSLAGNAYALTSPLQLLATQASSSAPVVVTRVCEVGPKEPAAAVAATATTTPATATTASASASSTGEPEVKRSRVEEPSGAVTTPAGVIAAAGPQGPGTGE
active: [10] -1.03
inactive: erlotinib 0.113 | [1] 0 | [2] 0.054 | [3] -0.307 | [4] 0.425 | [5] 0.355 | [6] -0.075 | [7] 0.61 | [8] 0.394 | [9] 0.352 | IRAK-1-4 Inhibitor I 0.046 | ibrutinib 0.121 | ralimetinib -0.027 | [11] 0.015 | [12] 0.111 | [13] 0.052 | pinometostat -0.002 | [14] -0.05 | [15] 0.154

GALNT11 (UniProt Q8NCW6)
Sequence of UniProt Q8NCW6 (Q8NCW6 whole entry, looked up): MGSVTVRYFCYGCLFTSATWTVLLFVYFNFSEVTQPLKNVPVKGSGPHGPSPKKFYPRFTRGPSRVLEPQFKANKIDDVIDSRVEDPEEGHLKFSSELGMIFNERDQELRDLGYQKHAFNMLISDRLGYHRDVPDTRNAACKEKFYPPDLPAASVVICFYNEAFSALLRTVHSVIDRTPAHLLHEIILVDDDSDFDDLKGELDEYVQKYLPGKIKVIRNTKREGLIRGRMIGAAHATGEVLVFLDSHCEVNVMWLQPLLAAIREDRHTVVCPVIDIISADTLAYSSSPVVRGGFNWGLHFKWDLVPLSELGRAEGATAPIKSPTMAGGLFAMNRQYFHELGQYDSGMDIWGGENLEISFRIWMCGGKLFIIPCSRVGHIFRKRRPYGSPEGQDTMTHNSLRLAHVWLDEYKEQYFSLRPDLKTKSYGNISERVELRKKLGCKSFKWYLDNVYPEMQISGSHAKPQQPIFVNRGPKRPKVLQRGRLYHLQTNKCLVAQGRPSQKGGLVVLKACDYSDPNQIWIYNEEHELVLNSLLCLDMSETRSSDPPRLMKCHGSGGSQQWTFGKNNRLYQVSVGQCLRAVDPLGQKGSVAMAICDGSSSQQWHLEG
inactive: erlotinib 0.088 | [1] -0.019 | [2] 0.033 | [3] -0.009 | [4] 0.122 | [5] 0.118 | [6] -0.034 | [7] 0.043 | [8] -0.025 | [9] 0.014 | IRAK-1-4 Inhibitor I -0.008 | ibrutinib -0.088 | [10] -0.022 | ralimetinib 0.065 | [11] 0.018 | [12] 0.015 | [13] 0.038 | pinometostat 0.045 | [14] 0.002 | [15] 0.039

HBZ (UniProt P02008)
Sequence of UniProt P02008 (P02008 whole entry, looked up): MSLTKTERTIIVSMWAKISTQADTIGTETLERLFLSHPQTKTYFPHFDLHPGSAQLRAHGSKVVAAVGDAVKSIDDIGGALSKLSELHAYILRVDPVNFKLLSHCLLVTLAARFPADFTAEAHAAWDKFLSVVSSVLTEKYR
inactive: erlotinib -0.013 | [1] 0.077 | [2] 0.252 | [3] 0.042 | [4] 0.143 | [5] 0.006 | [6] 0.118 | [7] 0.017 | [8] -0.034 | [9] 0.043 | IRAK-1-4 Inhibitor I 0.025 | ibrutinib -0.001 | [10] -0.005 | ralimetinib -0.052 | [11] -0.042 | [12] 0.102 | [13] -0.019 | pinometostat -0.017 | [14] 0.004 | [15] 0.088

GTF2H3 (UniProt Q13889)
Sequence of UniProt Q13889 (Q13889 whole entry, looked up): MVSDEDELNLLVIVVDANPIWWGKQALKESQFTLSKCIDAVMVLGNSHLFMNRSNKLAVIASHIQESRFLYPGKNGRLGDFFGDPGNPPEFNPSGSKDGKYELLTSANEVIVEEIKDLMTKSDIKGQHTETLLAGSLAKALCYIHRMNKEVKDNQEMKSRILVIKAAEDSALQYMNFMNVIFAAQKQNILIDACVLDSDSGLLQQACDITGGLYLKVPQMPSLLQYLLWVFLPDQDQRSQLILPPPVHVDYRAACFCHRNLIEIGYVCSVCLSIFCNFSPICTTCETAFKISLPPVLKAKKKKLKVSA
inactive: erlotinib -0.002 | [1] 0.041 | [2] -0.115 | [3] 0.051 | [4] 0.027 | [5] -0.017 | [6] 0.014 | [7] 0.012 | [8] -0.004 | [9] 0.044 | IRAK-1-4 Inhibitor I -0.06 | ibrutinib 0.056 | [10] 0.063 | ralimetinib 0.049 | [11] 0.006 | [12] 0.011 | [13] 0 | pinometostat 0.06 | [14] -0.074 | [15] 0.02

HEXB (UniProt P07686)
inactive: erlotinib -0.004 | [1] 0.002 | [2] 0.01 | [3] 0.003 | [4] -0.002 | [5] 0.017 | [6] 0.017 | [7] -0.01 | [8] 0.008 | [9] 0.026 | IRAK-1-4 Inhibitor I 0.06 | ibrutinib 0.004 | [10] 0.003 | ralimetinib -0.068 | [11] -0.004 | [12] -0.14 | [13] 0.003 | pinometostat -0.025 | [14] -0.015 | [15] -0.03

FKBP4 (UniProt Q02790)
Sequence of UniProt Q02790 (Q02790 whole entry, looked up): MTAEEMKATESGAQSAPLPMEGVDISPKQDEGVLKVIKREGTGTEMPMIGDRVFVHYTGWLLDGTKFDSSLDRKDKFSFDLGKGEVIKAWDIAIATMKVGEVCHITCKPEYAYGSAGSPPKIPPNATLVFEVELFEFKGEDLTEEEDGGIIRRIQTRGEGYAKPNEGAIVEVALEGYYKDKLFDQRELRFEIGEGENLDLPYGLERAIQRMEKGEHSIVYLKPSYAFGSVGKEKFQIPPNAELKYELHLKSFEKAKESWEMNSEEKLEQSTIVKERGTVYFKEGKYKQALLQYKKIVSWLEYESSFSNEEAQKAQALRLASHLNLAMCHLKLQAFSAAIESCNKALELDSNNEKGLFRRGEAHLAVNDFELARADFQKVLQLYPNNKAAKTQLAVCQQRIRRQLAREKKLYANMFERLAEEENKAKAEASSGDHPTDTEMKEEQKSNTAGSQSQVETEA
inactive: erlotinib -0.04 | [1] 0.07 | [2] 0.055 | [3] -0.042 | [4] 0.017 | [5] 0.007 | [6] 0.036 | [7] 0.047 | [8] 0.016 | [9] -0.033 | IRAK-1-4 Inhibitor I 0 | ibrutinib -0.005 | [10] -0.006 | ralimetinib -0.016 | [11] -0.036 | [12] -0.094 | [13] 0.002 | pinometostat -0.032 | [14] -0.019 | [15] 0.013

FBXO42 (UniProt Q6P3S6)
Sequence of UniProt Q6P3S6 (Q6P3S6 whole entry, looked up): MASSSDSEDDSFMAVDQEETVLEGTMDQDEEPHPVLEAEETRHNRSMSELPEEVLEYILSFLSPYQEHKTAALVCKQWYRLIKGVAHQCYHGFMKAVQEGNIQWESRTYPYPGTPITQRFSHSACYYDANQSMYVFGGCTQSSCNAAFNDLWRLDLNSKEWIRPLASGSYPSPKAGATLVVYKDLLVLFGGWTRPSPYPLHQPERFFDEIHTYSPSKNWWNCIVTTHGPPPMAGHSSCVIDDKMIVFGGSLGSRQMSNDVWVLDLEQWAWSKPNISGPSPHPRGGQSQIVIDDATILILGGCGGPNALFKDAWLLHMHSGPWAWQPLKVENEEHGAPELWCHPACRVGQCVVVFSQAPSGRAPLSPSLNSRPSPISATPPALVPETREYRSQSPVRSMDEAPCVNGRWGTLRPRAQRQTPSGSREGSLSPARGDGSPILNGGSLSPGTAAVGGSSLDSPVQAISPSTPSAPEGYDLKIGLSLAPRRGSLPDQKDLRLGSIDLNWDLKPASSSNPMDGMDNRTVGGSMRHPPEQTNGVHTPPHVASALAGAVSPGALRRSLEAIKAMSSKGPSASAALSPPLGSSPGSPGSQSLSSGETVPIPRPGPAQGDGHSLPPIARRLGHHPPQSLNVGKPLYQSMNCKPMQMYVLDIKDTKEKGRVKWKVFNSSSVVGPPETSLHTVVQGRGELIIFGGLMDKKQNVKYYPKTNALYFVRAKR
inactive: erlotinib 0.026 | [1] -0.006 | [2] -0.002 | [3] 0.025 | [4] 0.025 | [5] 0.055 | [6] 0.051 | [7] -0.006 | [8] -0.05 | [9] -0.024 | IRAK-1-4 Inhibitor I -0.103 | ibrutinib -0.009 | [10] -0.108 | ralimetinib -0.064 | [11] -0.093 | [12] -0.169 | [13] 0.011 | pinometostat -0.051 | [14] -0.038 | [15] 0.086

H1FX (UniProt Q92522)
Sequence of UniProt Q92522 (Q92522 whole entry, looked up): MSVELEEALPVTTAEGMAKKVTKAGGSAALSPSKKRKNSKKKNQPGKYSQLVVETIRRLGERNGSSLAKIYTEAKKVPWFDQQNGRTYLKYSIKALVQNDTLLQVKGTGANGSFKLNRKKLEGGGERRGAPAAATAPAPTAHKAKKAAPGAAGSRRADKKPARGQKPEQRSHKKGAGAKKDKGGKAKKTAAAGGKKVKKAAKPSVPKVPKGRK
active: [15] -0.718
inactive: erlotinib -0.285 | [1] -0.189 | [2] -0.379 | [3] 0.016 | [4] -0.12 | [5] -0.012 | [6] 0.033 | [7] 0 | [8] 0.076 | [9] -0.101 | IRAK-1-4 Inhibitor I -0.171 | ibrutinib 0.077 | [10] 0.231 | ralimetinib 0.204 | [11] 0.031 | [12] 0.13 | [13] 0.09 | pinometostat 0.246 | [14] 0.02
